Screens (PubChem BioAssay)
KB-V1 MDR tox = qHTS assay for MDR1-selective chemotherapeutics: Primary screen using the drug-selected MDR subline cells KB-V1; actives 3.4% (n = 400,000); Potency, µM (series often up to 46.1 µM), usual class: cytotoxic; KB-V1 MDR cells viability, CellTiter-Glo, 72 h; AID 1347076, 2019; also: potency is read from the fitted curve at half-maximal effect; % is scaled to controls: 0 for no effect and ±100 for the full control effect; nearly all actives have a fitted effect of over 60% in size
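qHTS viability screen in drug-selected KB-V1 MDR cells: 72 h compound treatment at 37 degrees C, ATP luminescence end point.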
MCF10A rerep = A quantitative high throughput screen for small molecules that induce DNA re-replication in MCF 10a normal breast cells. MCF 10A DNA re-replication, Hoechst nuclear intensity, 48 h. Potency, µM (highest dose often 46.1 µM), inactives show top-dose activity, positive = re-replication, most hits filed as activators. actives 2.9% (n = 350,000). AID 624296, 2012; also: potency is read from the fitted curve at half-maximal effect; % of control where 0% means no effect; nearly all actives have a fitted effect of over 50% in size
SW480 rerep = A quantitative high throughput screen for small molecules that induce DNA re-replication in SW480 colon adenocarcinoma cells; SW480 DNA re-replication, Hoechst DNA content imaging, 48 h; Potency, µM (top dose mostly 46.1 µM), inactives show at the top dose re-replication activation, actives largely listed as activators; actives 1.8% (n = 340,000); also: potency is read from the fitted curve at half-maximal effect; % of control where 0% means no effect; nearly all actives have a fitted effect of over 55% in size
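DNA re-replication was detected as more nuclei of elevated Hoechst intensity after 48 hr exposure to compound (23 nL pinned per well of 250 cells).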
KCNH2 3.1 block = qHTS for Inhibitors of KCHN2 3.1: Mutant qHTS. Potassium voltage-gated channel subfamily H member 2, brain isoform KCNH2 3.1 (human). U2OS KCNH2 3.1, thallium flux FluxOr; active compounds read low. activity change, % (tested at about 1.8 µM). actives 0.95% (n = 340,000). AID 720553, 2013;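 active = maximum activity change below -70%; inconclusive = maximum activity change from -70% to -50%; inactive = maximum activity change above -50%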;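 also: thallium influx rate constant from kinetic fluorescence after stimulation buffer; % is scaled to controls: 0 for no effect and ±100 for the full control effect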
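U2OS cells transduced with KCNH2 3.1 mutant virus (1.77 x 10^8 /mL, 4 h), plated overnight at 37 C, loaded 45 min with FluxOr dye plus Red40 quencher. Thallium flux rate constant from kinetic reads after stimulation buffer, normalised to controls.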
hERG WT inh = qHTS for Inhibitors of KCHN2 3.1: Wildtype qHTS | Voltage-gated inwardly rectifying potassium channel KCNH2 (Homo sapiens), Q12809 | U2OS, BacMam KCNH2, thallium flux FluxOr; active compounds read low | activity change, % at 1.84 µM | actives 0.37% (n = 340,000);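 active = maximum activity change below -70%; inconclusive = maximum activity change between -70% and -50%; inactive = maximum activity change above -50%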; also: % is scaled to controls: 0 for no effect and ±100 for the full control effect
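U2OS cells were transduced with wild-type KCNH2 virus (2.03 x 10^8 / mL) for 4 h at room temperature, then cultured overnight at 37 C. Thallium flux was read with FluxOr dye. Rate constants were normalized to DMSO controls.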
KB-3-1 cytotox = qHTS assay for MDR1-selective chemotherapeutics: Primary screen using the parental adenocarcinoma cell KB-3-1 | KB-3-1 viability, CellTiter-Glo ATP luminescence, 72 h | Potency, µM (series often up to 46.1 µM), usual class: cytotoxic | actives 1.4% (n = 400,000); also: potency is read from the fitted curve at half-maximal effect; % is scaled to controls: 0 for no effect and ±100 for the full control effect; nearly all actives have a fitted effect of over 60% in size
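KB-3-1 cells, DMEM (no phenol red) + 10% FBS; compound by pin transfer, 72 h, 37 °C. Readout: CellTiter-Glo luminescence after 10 min. Data normalized, curve-fitted.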
* marks the source's active call; other numbers are inactive results; i = inactive; ? = inconclusive; nt = not tested or not shown; ! = a repeat was not active. This is a sample that favours compounds with a hit; in the whole collection about 7.6% have one here. Unless noted, calls follow the shape of the dose curve; as a rule, active = well fitted curve in the direction sought with a large enough effect; inconclusive = small, poorly fitted or top-dose-only effect, or another doubt; inactive = no such curve, though single readings can be large; an effect the other way counts as inactive or inconclusive.

SMILES | KB-V1 MDR tox | MCF10A rerep | SW480 rerep | KCNH2 3.1 block | hERG WT inh | KB-3-1 cytotox
CCCCN(CCCC)C(=O)c1cc(Cl)ccc1[N+](=O)[O-] | 23.1µM* | 12.7% | ? | 15.4 | -14.6 | i
CN(C)Cc1ccccc1Sc1ccc(O)cc1O | i | -0.4% | -8.4% | 9.0 | 6.9 | i
COc1cccc(/C=C/C(=O)c2ccc(NC3=NCCCS3)cc2)c1 | ? | ? | ? | -23.7 | 6.6 | ?
CCN(CC)CCNC(=O)/C(=C/c1cn(CC)c2ccccc12)NC(=O)c1cc(OC)c(OC)c(OC)c1 | i | 0.651µM* | -21.5% | -12.9 | -2.2 | i
COc1ccc(-c2cc(NC=O)c3ncc(-c4cccc(C(=O)NCCN(C)C)c4)n3c2)cn1 | i | nt | nt | nt | nt | i
CC1(C)CC(=O)C2=C(C1)Nc1ccccc1NC2c1ccc([N+](=O)[O-])cc1 (stereo not given) | i | 3.7% | -14.9% | 12.5 | -0.5 | ?
Cc1cc(C)c2nc(-c3ccccn3)cc(C(=O)NCc3ccc(S(N)(=O)=O)cc3)c2c1 | i | 12.6µM* | -1.7% | 12.9 | 5.3 | i
CC12CN3CC(C)(CN(C1)C3c1ccccc1F)C2 (stereo not given) | i | 0.3% | -0.6% | -98.7* | 1.4 | i
CCOC(=O)c1ccc(NC(=O)NNC(=O)CCc2ccc(OC)cc2)cc1 | i | 3.6% | -7.5% | 9.4 | -1.1 | i
COc1cc(NS(=O)(=O)c2ccc(NC(=O)COc3ccc(C)cc3)cc2)nc(OC)n1 | i | -2.3% | -9.5% | 8.3 | 4.5 | i
CCOC(=O)c1cc(C(C)=O)n2ccccc12 | i | 26.3% | -10.9% | 0.2 | -5.5 | i
Cc1cc(C(=O)Nc2c(F)cc(F)cc2Br)c(C)o1 | ? | -2.2% | -1.8% | -7.6 | 14.4 | i
CCOC(=O)C1(CCCc2ccccc2)CCN(C(=O)C2CCCO2)CC1 (stereo not given) | ? | 4.0% | -0.3% | 4.8 | 9.2 | i
COc1cccc(CNC(=O)COC(=O)c2cc([N+](=O)[O-])ccc2N2CCCC2)c1 | 7.31µM* | 1.7% | -8.6% | -14.8 | 3.6 | i
CC(=O)N1CCC(N(Cc2ccco2)C(=O)Nc2ccc(Br)cc2F)CC1 | i | nt | nt | nt | nt | i
C=CCn1c(Cc2cccs2)nnc1SCC(=O)c1ccc(F)cc1 | i | ? | ? | -5.8 | -6.5 | i
CSc1ccc2c(c1)C(N1CCN(C)CC1)Cc1ccccc1S2 (stereo not given) | i | 26.6µM* | 26.6µM*! | -42.6 | 26.6 | i
CC(/C=N/NC(=O)Cc1cccs1)=C\c1ccccc1 | i | ? | 21.3% | -8.3 | 16.2 | i
Cc1ccc(S(=O)(=O)c2ccc([N+](=O)[O-])o2)cc1 | 13µM* | ? | ? | 28.3 | -22.4 | ?
Cc1cc(Nc2ccccc2)nc(NCc2ccccc2)n1 | 10.3µM* | 16.4µM* | ? | 2.4 | 0.4 | 20.6µM*
CCc1cc(=O)oc2cc(C)c(CN3CCCCC3)c(O)c12 | 16.4µM* | 23.5% | -5.2% | 9.3 | 2.8 | i
CC(C)(C)OC(=O)[C@H](Cc1ccccc1)NC(=O)c1[nH]cnc1C(=O)Nc1ccccc1F | 20.6µM* | nt | nt | 15.1 | 9.7 | ?
CCOC(=O)c1ccc(NC(=O)c2ccc3c(c2)c(C)c(C)n3Cc2ccc(F)cc2)cc1 | i | nt | nt | nt | nt | i
COc1ccccc1C(=O)NCCC(=O)Nc1ccc(OC(F)(F)F)cc1 | i | 13.0% | -4.9% | -5.9 | -2.9 | i
Cc1cc(C)c(C#N)c(SCC(=O)NC(C)(C)C)n1 | i | -6.5% | -9.5% | -84.1* | -13.3 | i
NC(=O)[C@@H]1CCCNc2c(I)cc([N+](=O)[O-])cc2C(=O)N[C@@H](Cc2ccccc2)C(=O)N[C@@H](Cc2cnc[nH]2)C(=O)N1 | i | 20.8% | -1.1% | 1.0 | 3.5 | i
